Experimental data as given in the supplement of paper PMC10849652.
Of roughly 7,900 targets only a part is listed; those with a hit were picked by preference. About 0.6% of all pairs of compound and target were hits.

compound: Cc1nc(Nc2ncc(C(=O)Nc3c(C)cccc3Cl)s2)cc(N2CCN(CCO)CC2)n1 [dasatinib]; experiment: log2 fold change, soluble protein after heating vs DMSO (PISA); higher = thermal stabilisation; K562 cells, 10 uM, 30 min; active = over 0.2 and 3.5 SD of the protein, either way, in both replicates (recomputed)
Outline: (§1)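 Aliquots of K562 cells (2×10^6 cells/mL) treated with 10 μM compound for 30 min were heated for 3 min over 48°C-58°C. After pooling and extraction in PBS with 0.5% NP-40 at 4°C, soluble protein from a 21,000xg, 90 min spin was quantified by TMTpro 16plex LC-MS/MS with channel sums equalised. Thermal stability is expressed against control samples, from duplicates, as a log2 fold change.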

Sequence of UniProt Q9Y2Y0 (Q9Y2Y0 whole entry, looked up): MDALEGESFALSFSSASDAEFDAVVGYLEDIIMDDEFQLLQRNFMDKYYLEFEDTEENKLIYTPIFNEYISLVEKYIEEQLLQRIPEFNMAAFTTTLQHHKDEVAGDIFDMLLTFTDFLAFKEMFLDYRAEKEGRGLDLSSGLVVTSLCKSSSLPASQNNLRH
Sequence of UniProt Q8TDN6 (Q8TDN6 whole entry, looked up): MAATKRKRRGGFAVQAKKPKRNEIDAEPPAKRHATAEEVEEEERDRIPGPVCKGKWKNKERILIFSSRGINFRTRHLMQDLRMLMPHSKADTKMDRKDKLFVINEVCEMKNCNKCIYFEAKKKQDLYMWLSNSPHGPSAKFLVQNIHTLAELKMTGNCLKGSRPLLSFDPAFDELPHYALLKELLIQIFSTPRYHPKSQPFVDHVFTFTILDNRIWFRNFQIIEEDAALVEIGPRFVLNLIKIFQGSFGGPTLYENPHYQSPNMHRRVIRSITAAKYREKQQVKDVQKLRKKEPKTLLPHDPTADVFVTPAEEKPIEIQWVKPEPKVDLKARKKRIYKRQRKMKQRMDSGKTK
Sequence of UniProt P54886 (P54886 whole entry, looked up): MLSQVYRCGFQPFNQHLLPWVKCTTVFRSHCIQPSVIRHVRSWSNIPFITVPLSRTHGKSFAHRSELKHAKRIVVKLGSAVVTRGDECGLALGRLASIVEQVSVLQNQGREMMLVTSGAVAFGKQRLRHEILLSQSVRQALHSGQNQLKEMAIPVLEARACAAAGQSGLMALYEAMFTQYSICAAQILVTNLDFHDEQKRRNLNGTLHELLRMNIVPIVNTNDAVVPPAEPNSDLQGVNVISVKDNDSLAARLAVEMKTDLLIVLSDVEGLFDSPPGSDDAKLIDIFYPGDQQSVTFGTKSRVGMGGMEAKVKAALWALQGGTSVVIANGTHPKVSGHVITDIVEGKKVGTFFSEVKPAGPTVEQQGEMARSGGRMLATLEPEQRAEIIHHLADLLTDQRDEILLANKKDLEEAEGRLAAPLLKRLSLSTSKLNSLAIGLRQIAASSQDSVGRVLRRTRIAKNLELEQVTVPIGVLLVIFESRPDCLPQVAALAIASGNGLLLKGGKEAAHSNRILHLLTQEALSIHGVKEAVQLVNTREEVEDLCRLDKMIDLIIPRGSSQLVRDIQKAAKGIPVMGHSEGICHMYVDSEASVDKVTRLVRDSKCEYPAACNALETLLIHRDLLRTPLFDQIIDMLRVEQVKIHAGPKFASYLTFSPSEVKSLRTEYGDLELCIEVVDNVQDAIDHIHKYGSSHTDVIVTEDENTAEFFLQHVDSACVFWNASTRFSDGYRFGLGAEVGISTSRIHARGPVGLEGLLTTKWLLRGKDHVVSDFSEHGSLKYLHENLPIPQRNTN
Sequence of UniProt P31751 (P31751 whole entry, looked up): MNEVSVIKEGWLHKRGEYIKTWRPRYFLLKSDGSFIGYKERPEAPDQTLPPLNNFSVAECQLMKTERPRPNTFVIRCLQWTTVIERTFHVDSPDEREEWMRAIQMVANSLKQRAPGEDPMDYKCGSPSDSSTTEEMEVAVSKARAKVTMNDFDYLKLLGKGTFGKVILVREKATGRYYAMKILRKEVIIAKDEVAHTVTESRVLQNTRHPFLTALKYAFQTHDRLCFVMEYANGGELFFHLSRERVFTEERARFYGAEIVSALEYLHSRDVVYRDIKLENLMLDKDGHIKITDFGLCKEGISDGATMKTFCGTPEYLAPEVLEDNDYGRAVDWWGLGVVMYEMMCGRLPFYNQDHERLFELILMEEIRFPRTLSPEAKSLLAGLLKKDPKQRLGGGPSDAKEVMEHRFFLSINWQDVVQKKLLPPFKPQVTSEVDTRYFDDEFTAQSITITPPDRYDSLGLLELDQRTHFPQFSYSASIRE
Sequence of UniProt P15291 (P15291 whole entry, looked up): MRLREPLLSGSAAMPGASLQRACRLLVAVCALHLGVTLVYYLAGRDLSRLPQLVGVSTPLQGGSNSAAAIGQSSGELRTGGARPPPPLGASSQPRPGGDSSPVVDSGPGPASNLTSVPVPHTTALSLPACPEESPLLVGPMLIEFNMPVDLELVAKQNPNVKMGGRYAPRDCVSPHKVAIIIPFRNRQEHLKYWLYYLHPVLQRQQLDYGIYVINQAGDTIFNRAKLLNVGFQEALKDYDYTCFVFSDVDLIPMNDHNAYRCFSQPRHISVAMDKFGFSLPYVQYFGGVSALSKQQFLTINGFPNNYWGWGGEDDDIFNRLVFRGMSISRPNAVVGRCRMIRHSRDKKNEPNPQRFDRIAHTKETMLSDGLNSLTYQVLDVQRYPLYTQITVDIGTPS
Sequence of UniProt P53680 (P53680 whole entry, looked up): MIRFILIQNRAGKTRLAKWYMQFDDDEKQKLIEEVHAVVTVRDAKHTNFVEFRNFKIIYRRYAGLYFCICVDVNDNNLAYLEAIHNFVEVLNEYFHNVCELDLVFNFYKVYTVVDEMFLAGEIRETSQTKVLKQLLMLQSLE
Sequence of UniProt Q9UKV5 (Q9UKV5 whole entry, looked up): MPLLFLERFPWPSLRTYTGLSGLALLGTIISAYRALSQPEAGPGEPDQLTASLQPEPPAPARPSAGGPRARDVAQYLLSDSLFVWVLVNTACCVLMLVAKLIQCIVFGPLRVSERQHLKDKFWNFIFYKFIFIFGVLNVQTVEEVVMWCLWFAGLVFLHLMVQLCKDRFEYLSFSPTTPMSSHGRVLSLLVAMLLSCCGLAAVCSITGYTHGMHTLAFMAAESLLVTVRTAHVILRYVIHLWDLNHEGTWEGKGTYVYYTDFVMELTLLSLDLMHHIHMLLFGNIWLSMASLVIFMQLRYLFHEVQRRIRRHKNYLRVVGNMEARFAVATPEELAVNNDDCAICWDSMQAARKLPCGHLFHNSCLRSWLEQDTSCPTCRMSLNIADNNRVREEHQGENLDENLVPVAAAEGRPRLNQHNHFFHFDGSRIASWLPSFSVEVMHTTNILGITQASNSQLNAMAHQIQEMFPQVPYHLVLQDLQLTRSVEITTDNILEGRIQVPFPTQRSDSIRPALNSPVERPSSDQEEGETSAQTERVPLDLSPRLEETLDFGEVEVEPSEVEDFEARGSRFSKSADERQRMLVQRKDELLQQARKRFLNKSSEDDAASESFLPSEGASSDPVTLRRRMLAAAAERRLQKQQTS
Sequence of UniProt Q9NUQ2 (Q9NUQ2 whole entry, looked up): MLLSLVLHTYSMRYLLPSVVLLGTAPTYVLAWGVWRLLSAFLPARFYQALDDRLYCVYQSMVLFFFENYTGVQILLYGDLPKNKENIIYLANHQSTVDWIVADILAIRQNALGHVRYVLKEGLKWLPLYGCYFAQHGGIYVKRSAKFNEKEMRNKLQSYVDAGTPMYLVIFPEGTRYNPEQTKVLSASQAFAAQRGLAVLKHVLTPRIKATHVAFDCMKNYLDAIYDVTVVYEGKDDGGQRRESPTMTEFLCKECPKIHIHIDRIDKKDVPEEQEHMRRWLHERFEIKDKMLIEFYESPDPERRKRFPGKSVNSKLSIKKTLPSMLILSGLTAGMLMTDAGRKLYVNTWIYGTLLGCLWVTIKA
Sequence of UniProt P49748 (P49748 whole entry, looked up): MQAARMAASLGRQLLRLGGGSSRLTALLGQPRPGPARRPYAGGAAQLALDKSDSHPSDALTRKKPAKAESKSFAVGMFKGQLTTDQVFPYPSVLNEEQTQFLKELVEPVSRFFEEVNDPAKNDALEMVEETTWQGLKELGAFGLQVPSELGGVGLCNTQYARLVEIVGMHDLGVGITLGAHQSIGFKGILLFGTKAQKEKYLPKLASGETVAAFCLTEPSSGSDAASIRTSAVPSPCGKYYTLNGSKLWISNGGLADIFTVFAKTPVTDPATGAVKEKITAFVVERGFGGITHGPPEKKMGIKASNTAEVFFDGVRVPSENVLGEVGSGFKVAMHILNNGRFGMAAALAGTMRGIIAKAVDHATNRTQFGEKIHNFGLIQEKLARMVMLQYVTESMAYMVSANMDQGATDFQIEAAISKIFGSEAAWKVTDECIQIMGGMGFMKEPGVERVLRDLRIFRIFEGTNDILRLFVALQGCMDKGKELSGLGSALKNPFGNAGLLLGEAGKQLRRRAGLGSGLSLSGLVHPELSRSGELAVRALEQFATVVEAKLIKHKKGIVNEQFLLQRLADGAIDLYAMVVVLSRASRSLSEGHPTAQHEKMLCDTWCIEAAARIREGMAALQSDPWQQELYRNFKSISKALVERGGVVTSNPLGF
Sequence of UniProt Q6P6C2 (Q6P6C2 whole entry, looked up): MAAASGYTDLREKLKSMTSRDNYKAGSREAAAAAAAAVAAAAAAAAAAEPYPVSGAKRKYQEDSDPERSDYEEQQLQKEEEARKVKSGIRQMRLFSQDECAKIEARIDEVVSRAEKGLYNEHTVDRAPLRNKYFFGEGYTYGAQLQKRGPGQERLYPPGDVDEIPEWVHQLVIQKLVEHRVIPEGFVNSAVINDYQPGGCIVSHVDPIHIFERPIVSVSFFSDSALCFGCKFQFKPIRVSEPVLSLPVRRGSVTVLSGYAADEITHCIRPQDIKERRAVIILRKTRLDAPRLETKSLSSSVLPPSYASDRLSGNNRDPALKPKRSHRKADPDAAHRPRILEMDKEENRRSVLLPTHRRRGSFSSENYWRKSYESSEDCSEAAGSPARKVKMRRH
Sequence of UniProt P56385 (P56385 whole entry, looked up): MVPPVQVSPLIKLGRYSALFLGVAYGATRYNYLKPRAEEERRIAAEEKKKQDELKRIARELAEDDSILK
Sequence of UniProt Q9Y4P1 (Q9Y4P1 whole entry, looked up): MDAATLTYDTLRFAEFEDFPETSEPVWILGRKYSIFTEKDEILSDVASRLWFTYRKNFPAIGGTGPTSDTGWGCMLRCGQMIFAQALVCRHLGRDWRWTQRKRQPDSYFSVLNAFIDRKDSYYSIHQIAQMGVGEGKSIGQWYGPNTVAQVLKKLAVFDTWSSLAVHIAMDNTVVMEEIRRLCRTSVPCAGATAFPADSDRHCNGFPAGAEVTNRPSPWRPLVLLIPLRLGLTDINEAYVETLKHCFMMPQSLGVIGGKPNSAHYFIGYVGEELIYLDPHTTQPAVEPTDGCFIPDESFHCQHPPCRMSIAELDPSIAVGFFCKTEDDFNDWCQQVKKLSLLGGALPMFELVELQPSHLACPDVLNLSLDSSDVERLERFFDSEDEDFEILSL

log2 fold change, inactive:
BZW2 (UniProt Q9Y6E2) -0.132, ALDH6A1 (UniProt Q02252) -0.204, ATAD3B (UniProt Q5T9A4) -0.099, ASNS (UniProt P08243) 0, ALG11 (UniProt Q2TAA5) 0.005, AGPAT5 (UniProt Q9NUQ2) -0.058, ALDH9A1 isoform 3 (UniProt P49189) 0.025, ARL2BP (UniProt Q9Y2Y0) -0.069, ASH2L (UniProt Q9UBL3) -0.004, ACO2 (UniProt Q99798) -0.118, APOB (UniProt P04114) -0.213, AMFR (UniProt Q9UKV5) -0.094, AKT2 (UniProt P31751) -0.145, BCAP29 isoform 2 (UniProt Q9UHQ4) 0.154, ADD3 (UniProt Q9UEY8) 0.072, ATP6V0A1 isoform 3 (UniProt Q93050) 0.018, BCCIP isoform 2 (UniProt Q9P287) -0.071, BRD4 (UniProt O60885) -0.094, ATL2 (UniProt Q8NHH9) -0.129, BRIX1 (UniProt Q8TDN6) 0.109, ACBD6 (UniProt Q9BR61) -0.23, ABCB6 (UniProt Q9NP58) -0.001, ATG4B isoform 2 (UniProt Q9Y4P1) -0.242, ALDH18A1 (UniProt P54886) -0.133, AGPAT3 isoform 3 (UniProt Q9NRZ7) -0.092, ANKZF1 (UniProt Q9H8Y5) -0.04, AK6 (UniProt Q9Y3D8) -0.288, AP2S1 (UniProt P53680) -0.011, ACADVL isoform 3 (UniProt P49748) -0.016, ATP5ME (UniProt P56385) 0.084, B4GALT1 (UniProt P15291) -0.083, ALKBH5 (UniProt Q6P6C2) 0.014, ATP12A isoform 2 (UniProt P54707) 0.022, ABHD16A (UniProt O95870) 0.029, BAP1 (UniProt Q92560) -0.031, ARMC8 (UniProt Q8IUR7) -0.082

compound: Cc1ncc(-c2ccnc(Nc3ccc(S(C)(=O)=O)cc3)n2)n1C(C)C; experiment: as above
Outline: as §1

log2 fold change, inactive:
BZW2 (UniProt Q9Y6E2) -0.019, ALDH6A1 (UniProt Q02252) -0.015, ATAD3B (UniProt Q5T9A4) 0.027, ASNS (UniProt P08243) -0.003, ALG11 (UniProt Q2TAA5) 0.129, AGPAT5 (UniProt Q9NUQ2) -0.035, ALDH9A1 isoform 3 (UniProt P49189) -0.018, ARL2BP (UniProt Q9Y2Y0) -0.103, ASH2L (UniProt Q9UBL3) 0.013, ACO2 (UniProt Q99798) -0.013, APOB (UniProt P04114) 0.051, AMFR (UniProt Q9UKV5) 0.049, AKT2 (UniProt P31751) -0.108, BCAP29 isoform 2 (UniProt Q9UHQ4) -0.018, ADD3 (UniProt Q9UEY8) -0.096, ATP6V0A1 isoform 3 (UniProt Q93050) -0.079, BCCIP isoform 2 (UniProt Q9P287) 0.017, BRD4 (UniProt O60885) -0.233, ATL2 (UniProt Q8NHH9) 0.031, BRIX1 (UniProt Q8TDN6) -0.013, ACBD6 (UniProt Q9BR61) 0.057, ABCB6 (UniProt Q9NP58) 0.024, ATG4B isoform 2 (UniProt Q9Y4P1) -0.041, ALDH18A1 (UniProt P54886) 0.042, AGPAT3 isoform 3 (UniProt Q9NRZ7) -0.007, ANKZF1 (UniProt Q9H8Y5) 0.018, AK6 (UniProt Q9Y3D8) -0.015, AP2S1 (UniProt P53680) -0.082, ACADVL isoform 3 (UniProt P49748) -0.007, ATP5ME (UniProt P56385) -0.046, B4GALT1 (UniProt P15291) 0.021, ALKBH5 (UniProt Q6P6C2) 0.011, ATP12A isoform 2 (UniProt P54707) 0.007, ABHD16A (UniProt O95870) -0.058, BAP1 (UniProt Q92560) 0.006, ARMC8 (UniProt Q8IUR7) -0.008
